Test results reported in PubChem BioAssay (NCATS).
Several values for one entry are separate records, joined by “and”; a condition that tells them apart may be missing. Equal entries are not always repeated. Inconclusive results are not listed. Activity calls are given as the source filed them. Unless noted, calls come from the whole dose curve; as a rule, active = well fitted curve in the direction sought with a large enough effect; inconclusive = small, poorly fitted or top-dose-only effect, or another doubt; inactive = no such curve, though single readings can be large; an effect the other way counts as inactive or inconclusive. Where a SMILES comes first, the peptide text is derived from it. Square brackets hold non-standard residues; d marks the D form. Bridges are numbered along the chain shown (N, C = ends). Peptide text beside a SMILES is read from it. pGlu = O=C1CC[C@@H](C(=O)O)N1

How the values were obtained:
[1] = biological target: Glutathione peroxidase 1 (Homo sapiens) (UniProt P07203); test: Primary qHTS Assay for Inhibitors of Recombinant Selenoprotein Glutathione Peroxidase 1 (GPX1) (AID 1845191); note: nearly all actives have a fitted effect of over 65% in size; note: potency is the fitted concentration of half-maximal effect; for activity, negative = inhibition: % is set by controls: 0 for no effect and ±100 for the full control effect
Chain of Glutathione peroxidase 1 (Homo sapiens) (P07203 whole entry, looked up): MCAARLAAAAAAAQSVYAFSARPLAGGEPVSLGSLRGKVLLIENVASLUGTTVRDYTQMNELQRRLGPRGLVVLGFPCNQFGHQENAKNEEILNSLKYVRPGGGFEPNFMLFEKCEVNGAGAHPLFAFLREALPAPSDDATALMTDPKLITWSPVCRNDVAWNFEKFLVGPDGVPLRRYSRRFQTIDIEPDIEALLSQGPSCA
Procedure, shortened: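 GR-coupled readout: NADPH consumption tracked by fluorescence, ex 340/em 450 nm, at t=0 and after 15 min at RT. Final mix 10 nM GPX1, 1 mM GSH, 0.5 mM CHP, 0.5 mM NADPH, 100 nM GR, 0.01% BSA, following 30 min enzyme–compound preincubation.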

[2] = biological target: Phospholipid hydroperoxide glutathione peroxidase GPX4 (Homo sapiens) (UniProt P36969); test: Primary qHTS Assay for Inhibitors of Recombinant Selenoprotein Glutathione Peroxidase 4 (GPX4) (AID 1845192); note: nearly all actives have a fitted effect of over 65% in size; note: potency is the fitted concentration of half-maximal effect
Chain of Phospholipid hydroperoxide glutathione peroxidase GPX4 (Homo sapiens) (P36969 whole entry, looked up): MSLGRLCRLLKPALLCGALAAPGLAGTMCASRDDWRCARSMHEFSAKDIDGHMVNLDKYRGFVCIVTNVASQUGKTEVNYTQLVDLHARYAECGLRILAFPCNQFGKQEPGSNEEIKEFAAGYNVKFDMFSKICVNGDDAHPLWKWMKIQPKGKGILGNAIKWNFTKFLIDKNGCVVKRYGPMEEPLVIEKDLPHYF
Procedure, shortened: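 Steps: GPX4 plus compound, 30 min RT; add GR/GSH/NADPH master mix; start with cumene hydroperoxide; read 340/450 nm fluorescence at 0 and 15 min. Finals were 200 nM GPX4, 1 mM GSH, 0.5 mM CHP, 0.5 mM NADPH, 100 nM GR.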

[3] = biological target: Luciferin 4-monooxygenase (Photinus pyralis) (UniProt P08659); test: Biochemical firefly luciferase enzyme assay for NPC (AID 624030); note: nearly all actives have a fitted effect of over 70% in size; note: potency is the fitted concentration of half-maximal effect
Chain of Luciferin 4-monooxygenase (Photinus pyralis) (P08659 whole entry, looked up): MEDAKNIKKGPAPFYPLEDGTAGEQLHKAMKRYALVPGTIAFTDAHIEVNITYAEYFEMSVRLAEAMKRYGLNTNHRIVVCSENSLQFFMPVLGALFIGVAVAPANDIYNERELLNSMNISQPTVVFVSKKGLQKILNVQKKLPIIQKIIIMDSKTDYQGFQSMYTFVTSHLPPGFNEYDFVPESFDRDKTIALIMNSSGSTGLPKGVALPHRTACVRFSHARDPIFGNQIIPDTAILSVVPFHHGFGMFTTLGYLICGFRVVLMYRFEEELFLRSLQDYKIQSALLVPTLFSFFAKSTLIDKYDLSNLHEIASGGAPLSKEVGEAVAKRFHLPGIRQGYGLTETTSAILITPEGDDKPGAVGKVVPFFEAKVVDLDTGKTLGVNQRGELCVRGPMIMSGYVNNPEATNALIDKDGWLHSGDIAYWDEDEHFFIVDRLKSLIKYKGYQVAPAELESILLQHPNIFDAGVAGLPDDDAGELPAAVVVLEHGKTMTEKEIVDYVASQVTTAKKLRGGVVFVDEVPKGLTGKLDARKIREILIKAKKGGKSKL
Procedure, shortened: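 Purified P. pyralis luciferase at 10 nM in 50 mM Tris Acetate (final), luminescence read within 5 minutes of enzyme addition to compounds. Activity normalised to PTC124 versus DMSO; concentration-response curves classed by r2, magnitude and activity.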

[4] = qHTS profiling for inhibitors of Plasmodium falciparum proliferation (AID 504749); note: potency is the fitted concentration of half-maximal effect;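 for activity, negative = inhibition: 0% = DMSO vehicle and full inhibition = artemisinin control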; for all read-outs here: nearly all actives have a fitted effect of over 60% in size; conditions: P. falciparum in erythrocytes, SYBR Green DNA, 72 h; for activity, negative = inhibition: at 28.7 µM (top of the series)
Procedure, shortened: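 Each compound contacts P. falciparum-infected red blood cells for 72 h at 37 C; lysis buffer (Tris, EDTA, saponin, Triton X, SYBR Green I) is added and fluorescence measured next morning; values normalized to controls.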

[5] = Cell Viability - BJ (AID 421; calls by dose curve;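 note: potency is the fitted concentration of half-maximal effect; cells exposed to compound for 40 hours at 37 °C before readout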); conditions: BJ fibroblast viability, qHTS
Procedure, shortened: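 Cytotoxicity as drop in intracellular ATP (CellTiter-Glo, 20 min RT) after 40 hr compound exposure of BJ fibroblasts at 37 °C. Titrations scaled between DMSO and 100 uM tamoxifen, Hill-fitted for AC50.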

[6] = Cell Viability - MRC5 (AID 434; calls by dose curve;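 note: potency is the fitted concentration of half-maximal effect; cells exposed to compound for 40 hours at 37 °C; potency reflects cytotoxicity seen as loss of intracellular ATP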); conditions: MRC5 lung fibroblast viability, qHTS
Procedure, shortened: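 ATP luminescence read-out (CellTiter-Glo, 20 min RT) after 40 hr, 37 °C compound exposure of 1500 MRC5 cells/well. Data normalized to DMSO (basal) and 100 uM tamoxifen (100% inhibition); AC50 from standard Hill equation.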

[7] = Cell Viability - SK-N-SH (AID 435; calls by dose curve; note: potency is the fitted concentration of half-maximal effect); conditions: SK-N-SH neuroblastoma cell viability qHTS
Procedure, shortened: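 qHTS cytotoxicity: CellTiter-Glo ATP luminescence after 40 h compound exposure of human neuroblastoma SK-N-SH cells at 37 °C. AC50 derived by Hill-equation fitting, with DMSO as basal and 100 uM tamoxifen as full inhibition.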

[8] = biological target: Mitogen-activated protein kinase 10 (Mus musculus) (UniProt Q61831); test: JNK3 AlphaScreen Assay (AID 530; active = well fitted curve in either direction with a large enough effect, not every such curve was filed as active;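 note: kinase came from lysate of stimulated human HepG2 cells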; note: potency is the fitted concentration of half-maximal effect)
Procedure, shortened: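 Activity was read by AlphaScreen after JNK3-containing HepG2 lysate (cytokine pre-activated) phosphorylated biotinylated GST-cJun with 10 uM ATP at room temperature. Phospho-Ser73 cJun antibody with Protein-A acceptor beads provided detection.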

[9] = Cell Viability - Mesenchymal (AID 546); conditions: mesenchymal cells viability, qHTS; activity change, negative = cytotoxicity: at 91.7 µM (top of the series);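 note: cells exposed to compound for 40 hours before reading; 0% = DMSO only and -100% = 100 µM tamoxifen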
Procedure, shortened: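 Human renal mesenchymal cells (glomerulus-derived), 1000 cells/well, 5 hr 37 °C pre-incubation; compound 40 hr, 37 °C; CellTiter-Glo, 20 min RT; luminescence; AC50 via Hill equation.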

[10] = biological target: Cytochrome P450 3A4 (Homo sapiens) (UniProt P08684); test: qHTS Assay for Inhibitors and Substrates of Cytochrome P450 3A4 (AID 884); note: nearly all actives have a fitted effect of over 50% in size; note: potency is the fitted concentration of half-maximal effect
Chain of Cytochrome P450 3A4 (Homo sapiens) (P08684 whole entry, looked up): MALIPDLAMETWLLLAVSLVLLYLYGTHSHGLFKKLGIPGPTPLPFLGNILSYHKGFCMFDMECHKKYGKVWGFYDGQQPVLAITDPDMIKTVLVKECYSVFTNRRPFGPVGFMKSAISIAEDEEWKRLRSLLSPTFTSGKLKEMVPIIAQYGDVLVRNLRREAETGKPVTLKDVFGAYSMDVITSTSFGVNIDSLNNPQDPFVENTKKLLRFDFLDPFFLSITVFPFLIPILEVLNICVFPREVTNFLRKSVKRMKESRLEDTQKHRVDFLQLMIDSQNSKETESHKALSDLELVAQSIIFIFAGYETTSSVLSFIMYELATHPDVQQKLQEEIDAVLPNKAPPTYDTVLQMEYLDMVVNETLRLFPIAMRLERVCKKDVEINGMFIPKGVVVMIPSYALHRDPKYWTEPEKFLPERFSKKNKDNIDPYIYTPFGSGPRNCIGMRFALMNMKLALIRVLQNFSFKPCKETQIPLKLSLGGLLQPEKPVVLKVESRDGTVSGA
Procedure, shortened: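 Luminescent readout of luciferin produced by CYP3A4 (20 nM) dealkylation of Luciferin-PPXE, 25 uM (its KM). NADPH-driven reaction ran 60 min at RT after 10 min compound preincubation; data scaled to 57 uM ketoconazole as 100% inhibition.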

[11] = qHTS Assay for Identification of Small Molecule Inducers of Hypoxia Response (AID 2120; active = well fitted curve in the direction sought with a large enough effect in the signal ratio, with a control signal flat, not every such curve was filed as active; the % refers to the signal ratio; note: 0% is about no effect)
Procedure, shortened: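 Cell-based qHTS for reporter induction: hypoxia response element controlled beta-lactamase in ME-180 cells. Compounds incubated 17 h at 37 degrees C; activity from blue/green (460/530 nm) ratio, inducers ranked by AC50.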

[12] = biological target: Peroxisome proliferator-activated receptor gamma (Homo sapiens) (UniProt P37231); test: qHTS assay for small molecule agonists of peroxisome proliferator-activated receptor gamma signaling (AID 588536; active = well fitted curve in the direction sought with a large enough effect in the signal ratio, with a control signal flat, not every such curve was filed as active; the % refers to the signal ratio;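 note: 0% = DMSO basal wells and 100% = rosiglitazone at 2 µM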)
Chain of Peroxisome proliferator-activated receptor gamma (Homo sapiens) (P37231 whole entry, looked up): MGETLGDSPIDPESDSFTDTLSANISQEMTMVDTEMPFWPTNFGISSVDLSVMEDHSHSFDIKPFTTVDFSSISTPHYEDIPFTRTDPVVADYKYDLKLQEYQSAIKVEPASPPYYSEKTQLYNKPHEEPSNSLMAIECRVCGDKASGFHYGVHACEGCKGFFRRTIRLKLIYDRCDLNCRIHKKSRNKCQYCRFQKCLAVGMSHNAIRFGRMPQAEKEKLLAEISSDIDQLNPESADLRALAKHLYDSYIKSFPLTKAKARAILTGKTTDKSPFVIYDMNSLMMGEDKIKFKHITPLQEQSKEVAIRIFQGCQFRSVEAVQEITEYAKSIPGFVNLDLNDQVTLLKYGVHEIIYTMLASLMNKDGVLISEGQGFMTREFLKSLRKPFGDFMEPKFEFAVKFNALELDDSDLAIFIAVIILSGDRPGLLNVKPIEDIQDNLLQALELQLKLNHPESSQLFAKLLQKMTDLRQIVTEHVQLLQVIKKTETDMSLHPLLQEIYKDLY
Procedure, shortened: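 This is an agonist-mode beta-lactamase reporter assay in HEK293 PPAR-gamma-UAS-bla cells with 1% charcoal/dextran FBS. Compound titrations ran 16 h at 37 C before CCF4 detection. EC50 and efficacy are Hill fits scaled to 2 uM rosiglitazone (100%) and DMSO basal.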

[13] = biological target: Thyroid hormone receptor beta (Homo sapiens) (UniProt P10828); test: qHTS assay for small molecule agonists of thyroid hormone receptor beta signaling (AID 588545; calls by dose curve)
Chain of Thyroid hormone receptor beta (Homo sapiens) (P10828 whole entry, looked up): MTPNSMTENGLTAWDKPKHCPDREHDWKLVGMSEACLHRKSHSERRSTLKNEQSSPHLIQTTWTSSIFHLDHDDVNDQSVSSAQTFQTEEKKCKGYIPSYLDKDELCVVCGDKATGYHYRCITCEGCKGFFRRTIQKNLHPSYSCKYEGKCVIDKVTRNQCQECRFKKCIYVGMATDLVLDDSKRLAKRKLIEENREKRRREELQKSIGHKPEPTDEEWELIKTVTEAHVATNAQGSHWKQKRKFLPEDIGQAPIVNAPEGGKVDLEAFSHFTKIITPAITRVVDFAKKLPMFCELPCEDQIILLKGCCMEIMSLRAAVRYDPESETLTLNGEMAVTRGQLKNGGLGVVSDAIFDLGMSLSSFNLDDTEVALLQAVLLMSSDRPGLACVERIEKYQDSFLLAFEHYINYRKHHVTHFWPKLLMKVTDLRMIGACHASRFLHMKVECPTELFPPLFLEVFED
Procedure, shortened: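 Agonist activity was read as beta-lactamase CCF4 fluorescence (405 ex, 460/530 em), scaled between DMSO (0%) and 10 nM T3 (100%), then Hill-fitted for EC50 and efficacy. HEK 293 TR-UAS-bla cells in 2% charcoal/dextran FBS medium were exposed 18 h at 37 C.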

[14] = qHTS assay for small molecule antagonists of retinoid X receptor alpha signaling (AID 588546); conditions: HEK293T RXRa-UAS-bla, beta-lactamase ratio, antagonist mode; measured here: W530 green channel, cytotoxicity proxy;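 note: cells stimulated with 9-cis-retinoic acid as agonist; % is set by controls: 0 for no effect and ±100 for the full control effect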
Procedure, shortened: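 Beta-lactamase reporter inhibition, read as CCF4 fluorescence ratio (ex 405, em 460/530 nm) after 2 h at RT. HEK293T UAS-bla cells, 2500/well, were stimulated with 9-cis-RA at 500 or 100 nM final alongside test compound for 18 h at 37 C.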

[15] = qHTS assay for environmental chemicals that activate the Aryl hydrocarbon Receptor (AhR) signaling pathway (AID 651777); conditions: 1A2-DRE human hepatoma cells, luciferase, 24 h; activation: stronger effect = higher value; note: % of control where 0% means no effect; nearly all actives have a fitted effect of over 15% in size
Procedure, shortened: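 1A2-DRE human hepatoma reporter line; 1,200 cells/well; cmpd or DMSO 24 h, 37 C/5% CO2; One-Glo 30 min RT; luciferase lum.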

[16] = biological target: Peroxisome proliferator-activated receptor alpha (Homo sapiens) (UniProt Q07869); test: qHTS assay for small molecule agonists of the peroxisome proliferator-activated receptor alpha (PPARalpha) signaling pathway (AID 651778); conditions: PathHunter PPARalpha complementation, chemiluminescence, 6 h; max response: stronger effect = higher value; note: % of control where 0% means no effect
Chain of Peroxisome proliferator-activated receptor alpha (Homo sapiens) (Q07869 whole entry, looked up, the tested form may be a part): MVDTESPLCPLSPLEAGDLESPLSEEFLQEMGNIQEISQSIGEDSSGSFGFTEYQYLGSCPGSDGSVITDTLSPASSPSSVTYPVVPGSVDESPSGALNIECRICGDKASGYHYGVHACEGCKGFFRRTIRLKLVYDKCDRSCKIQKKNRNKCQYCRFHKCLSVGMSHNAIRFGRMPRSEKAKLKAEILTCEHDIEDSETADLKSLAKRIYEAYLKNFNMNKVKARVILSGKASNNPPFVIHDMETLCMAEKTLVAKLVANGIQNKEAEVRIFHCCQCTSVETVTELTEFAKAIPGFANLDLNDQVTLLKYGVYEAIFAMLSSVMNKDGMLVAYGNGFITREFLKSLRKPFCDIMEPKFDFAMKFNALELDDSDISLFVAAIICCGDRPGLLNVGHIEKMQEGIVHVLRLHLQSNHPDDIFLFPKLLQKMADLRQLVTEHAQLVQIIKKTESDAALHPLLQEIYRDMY
Procedure, shortened: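 Enzyme-fragment complementation assay in which ligand-bound PPARalpha translocates and forms an active enzyme that generates chemiluminescence. Cells were plated overnight, exposed to compound for 6 hr at 37 C, and then given detection reagent for 60 min at room temperature.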

[17] = qHTS assay for small molecule agonists of the antioxidant response element (ARE) signaling pathway measured by Nrf2-dependant transcriptional activity (AID 720636; active = well fitted curve in the direction sought with a large enough effect in the repeat runs; an effect the other way counts as inactive or inconclusive;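 note: HepG2 cells with an ARE-driven luciferase reporter; % of control where 0% means no effect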)
Procedure, shortened: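 Cells: ARE-luc HepG2 with Nrf2-responsive luciferase. Medium contained 1% dialyzed FBS. Compound exposure lasted 16 hr at 37 C and 5% CO2, followed by ONE-Glo luciferase detection.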

[18] = qHTS assay for cell viability of HEK293 cells (AID 743288); conditions: ATP luminescence (CellTiter-Glo), 18 h; max response: stronger effect = lower value; note: % is set by controls: 0 for no effect and ±100 for the full control effect; nearly all actives have a fitted effect of over 50% in size
Procedure, shortened: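 Readout is luciferase-coupled ATP content (CellTiter-Glo luminescence, 30 min room temperature) as a measure of metabolically competent cells. Parental HEK293 cells were plated 5 h or more before compound addition, then treated 18 h at 37 C.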

[19] = qHTS assay for cell viability of the p53RE-bla HCT-116 cell line (AID 743292); note: % is set by controls: 0 for no effect and ±100 for the full control effect; nearly all actives have a fitted effect of over 55% in size
Procedure, shortened: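 HCT-116 p53RE-bla cells seeded 4,000/well; 5 h at 37 C; compound (DMSO) added; 16 h at 37 C; CellTiter-Glo added, 30 min RT; luminescence read.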

[20] = qHTS drug screen for cell cycle checkpoint inhibitors in PARPi-resistant BRCA-mutant ovarian cancer cell lines. (AID 1963452; calls by dose curve); conditions: PEO1/OlaR viability, CellTiter-Glo luminescence, 96 h, stronger effect = lower value
Procedure, shortened: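 PEO1, PEO4 and PEO1/OlaR ovarian cancer cells, 600 per well, exposed 96 h at 37C to a dilution series. Viability read by CellTiter-Glo luminescence, normalized to DMSO and empty wells; activity summarized as Z-AUC.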

[21] = measured here: PEO1 parental Z-AUC

C[C@@H]1NC(=O)[C@@H]2CCCN2C(=O)[C@H](CC(N)=O)NC(=O)[C@@H]2CSSC[C@H](N)C(=O)N[C@H]3CSSC[C@H](NC1=O)C(=O)N[C@@H]([C@@H](C)O)C(=O)NCC(=O)N[C@H](C(=O)N[C@@H](Cc1ccc(O)cc1)C(=O)O)CSSC[C@H](NC(=O)[C@H](Cc1ccc(O)cc1)NC(=O)[C@H](CCC(=O)O)NC3=O)C(=O)N2 (H-CCEYCCNPACTGCY-OH; disulfide 1-6, 2-10, 5-13)
inactive: Potency [1] | Potency [2]

CC[C@H](C)[C@@H]([C@@H](CC(=O)N1CCC[C@H]1[C@H](OC)[C@@H](C)C(=O)NCCc1ccccc1)OC)N(C)C(=O)[C@@H](NC(=O)[C@H](C(C)C)N(C)C)C(C)C
inactive: Potency [1] | Potency [2]

OC[C@H]1OC(O)C[C@@H](O)[C@@H]1O (stereo not given in full)
inactive: Potency [1] | Potency [2]

CCN1/C(=C/C=C/C=C/c2sc3ccccc3[n+]2CC)Sc2ccccc21
active: Potency [3] 32.2 µM | Potency [1] 1.43 µM | Potency [2] 7.94 µM | Potency ([4]; parasite line A) 2.82 µM | Potency ([4]; parasite line B) 3.98 µM

O[C@@H]([C@H](O)[C@@H](O)CBr)[C@@H](O)CBr
inactive: Potency [5] > 92 µM | Potency [6] > 92 µM | Potency [7] > 92 µM | Potency [8] | activity change, negative = cytotoxicity [9] 7.81% | Potency [10] | outcome [11] | outcome [12] | outcome [13] | activation [15] 0.0467% | max response [16] -0.722% | Potency [17] | max response [18] -10.9% | Potency [19] | Potency [1] | Potency [2]
-10.6%: max response [14]

NCCCC(N)C(=O)O (stereo not given)
inactive: Potency [3] | Potency [1] | Potency [2]

O=C(/C=C/c1ccc(Cl)cc1)N1CCC2(CC1)CN(Cc1ccc(Cl)c(Cl)c1)C(=O)O2
-0.18: Z-AUC [20, 21]
inactive: Potency [1] | Potency [2] | Z-AUC [20] 1.05
0.00813: Z-AUC ([20]; measured here: PEO4 Z-AUC)

O=c1cc(-c2cccc(O)c2)oc2c(O)c(O)ccc12
active: Potency [8] 7.94 µM | Potency [10] 15.8 µM
inactive: Potency [1]

CCC(=O)O[C@@H](OP(=O)(CCCCc1ccccc1)CC(=O)N1C[C@H](C2CCCCC2)C[C@H]1C(=O)O)C(C)C (stereo not given in full)
inactive: Potency [3] | activity, negative = inhibition [1] 2.57% [at 9.52 µM] | activity, negative = inhibition ([4]; parasite line A) -6.06% | activity, negative = inhibition ([4]; parasite line B) -3.37%

CCc1ccc(N(CC(C)C)S(=O)(=O)c2ccc(OCC3CCOCC3)c(CO)c2)cc1
inactive: Potency [1] | Potency [2] | Z-AUC [20] -1.27
-0.861: Z-AUC ([20]; measured here: PEO4 Z-AUC)
-0.28: Z-AUC [20, 21]

CC1CCC(C(C)C)C(OC(=O)c2ccccc2O)C1 (stereo not given)
inactive: Potency [3] | Potency [1] | Potency [2] | activity, negative = inhibition ([4]; parasite line A) -1.98% | activity, negative = inhibition ([4]; parasite line B) 8.37%

O=NCc1ccc([N+](=O)[O-])o1
inactive: Potency [3] | Potency [1] | Potency [2] | activity, negative = inhibition ([4]; parasite line A) -23.3% | activity, negative = inhibition ([4]; parasite line B) 5.01%

Cc1cccc(O)c1
-8.57% and -4.8%: max response [14]
inactive: outcome [12] | activation [15] 3.54% and 0.802% | max response [16] -4.41% and -2.22% | Potency [17] | max response [18] -15.7% and -2.81% | Potency [19] | Potency [1] | Potency [2]

CO/N=C(/C(=O)N[C@@H]1C(=O)N2C(C(=O)O)=CCS[C@H]12)c1csc(N)n1
inactive: Potency [3] | activity, negative = inhibition ([4]; parasite line A) 1.12% | activity, negative = inhibition ([4]; parasite line B) 9.16%
active: Potency [1] 10.1 µM

CCNC(=O)[C@H]1CCCN1C(=O)[C@H](CCCN=C(N)N)NC(=O)[C@H](CC(C)C)NC(=O)[C@H](CC(C)C)NC(=O)[C@@H](Cc1ccc(O)cc1)NC(=O)[C@H](CO)NC(=O)[C@@H](Cc1c[nH]c2ccccc12)NC(=O)[C@H](Cc1cnc[nH]1)NC(=O)[C@@H]1CCC(=O)N1 ([pGlu]H[dW]S[dY]LLR[dP]-NHEt)
inactive: Potency [3] | Potency [1]

O=S(=O)(O)c1ccccc1
inactive: Potency [5] > 92 µM | Potency [6] > 92 µM | Potency [7] > 92 µM | Potency [8] | activity change, negative = cytotoxicity [9] 0.153% | Potency [10] | outcome [11] | outcome [12] | outcome [13] | activation [15] -0.565% | max response [16] -0.704% | Potency [17] | max response [18] 8.35% | Potency [19] | Potency [1] | Potency [2]
5.99%: max response [14]
